The values below come from PubChem BioAssay (NCATS).

SMILES strings stand for the structures. “And” between values parts separate entries of the source, which are not always exact repeats. Equal values may be shown once. Results filed as inconclusive are left out. The source made the active and inactive calls. The call rests on the fitted dose curve; in most records, active means well fitted curve in the direction sought with a large enough effect; inconclusive means small, poorly fitted or top-dose-only effect, or another doubt; inactive means no such curve, though single readings can be large; an effect the other way counts as inactive or inconclusive.

The nature of experiment [1]: qHTS of pediatric cancer cell lines to identify multiple opportunities for drug repurposing: Confirmatory screen for BT-12 cells (AID 1347112). Further: nearly all actives have a fitted effect of over 55% in size. The gist of the method:
(§1)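 Viability after 48 h compound treatment at 37C, 500-1,000 cells/well, read as ATP luminescence with CellTiter-Glo. Primary screens used 11-point (MIPE, 0.78 nM-46 µM) or 8-point (NPC, 0.59 nM-46 µM) final concentrations; follow-up screens used 11-point dilutions.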
Background: In qHTS, concentration-response curves come from the screen itself.

Experiment [2] can be described thus: qHTS of pediatric cancer cell lines to identify multiple opportunities for drug repurposing: Confirmatory screen for DAOY cells (AID 1347114). Further: nearly all actives have a fitted effect of over 65% in size. Put shortly: (§2)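 Viability measured as metabolically active cells via CellTiter-Glo luminescence following 48 hours of compound exposure, 11-point dilutions in confirmatory testing. 500-1,000 cells/well plated 5 hours before dosing; controls were DMSO and 2.3 µM bortezomib.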

Experiment [3] in a line: qHTS of pediatric cancer cell lines to identify multiple opportunities for drug repurposing: Confirmatory screen for SJ-GBM2 cells (AID 1347116). Further: nearly all actives have a fitted effect of over 60% in size. The gist of the method:
as §2

Experiment [4] in a line: qHTS of pediatric cancer cell lines to identify multiple opportunities for drug repurposing: Confirmatory screen for MG 63 (6-TG R) cells (AID 1347119). Further: nearly all actives have a fitted effect of over 55% in size. The gist of the method: as §1
Experiment [5] is described as follows: qHTS of pediatric cancer cell lines to identify multiple opportunities for drug repurposing: Confirmatory screen for Rh18 cells (AID 1347125). Further: nearly all actives have a fitted effect of over 55% in size. Put shortly: as §1
Experiment [6] in a line: qHTS of pediatric cancer cell lines to identify multiple opportunities for drug repurposing: Confirmatory screen for OHS-50 cells (AID 1347128).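 Further: compound exposure lasted 48 h at 37 degrees C; nearly all actives have a fitted effect of over 55% in size.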 The gist of the method: as §1
A short description of experiment [7]: qHTS of pediatric cancer cell lines to identify multiple opportunities for drug repurposing: Confirmatory screen for SK-N-SH cells (AID 1347129).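 Further: cells exposed to compound for 48 h before viability read; nearly all actives have a fitted effect of over 60% in size.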 Put shortly:
as §1

The nature of experiment [8]: qHTS of pediatric cancer cell lines to identify multiple opportunities for drug repurposing: Confirmatory screen for TC32 cells (AID 1347118).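 Further: cells exposed to compound for 48 h before the read; nearly all actives have a fitted effect of over 65% in size.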 The gist of the method:
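qHTS, TC32, 48 h drug treatment, CellTiter-Glo luminescence as a proxy for metabolically active cells; primary top concentration 46 µM (MIPE 11-pt, NPC 8-pt); confirmatory 11-pt.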

A short description of experiment [9]: qHTS of pediatric cancer cell lines to identify multiple opportunities for drug repurposing: Confirmatory screen for control Hh wild type fibroblast cells (AID 1347121). Further: nearly all actives have a fitted effect of over 70% in size. The gist of the method:
as §1

Experiment [10] in a line: qHTS of pediatric cancer cell lines to identify multiple opportunities for drug repurposing: Confirmatory screen for U-2 OS cells (AID 1347122). Further: nearly all actives have a fitted effect of over 65% in size. Put shortly:
as §1

A short description of experiment [11]: qHTS of pediatric cancer cell lines to identify multiple opportunities for drug repurposing: Confirmatory screen for Rh30 cells (AID 1347126). Further: nearly all actives have a fitted effect of over 55% in size. The gist of the method:
as §1

Experiment [12] deals with Furin (Homo sapiens) (UniProt P09958). In words: Furin counterscreen qHTS for Zika virus inhibitors (AID 1347149). Further: nearly all actives have a fitted effect of over 70% in size. The gist of the method: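 Counterscreen measures cleavage of 2 microM BOC-RVRR-AMC, below its ~15 microM Km, by 5 nM full-length human furin at pH 7.0 after a 15-min compound preincubation. Inhibition derives from the 15-min fluorescence increase at 37C.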
A general note: Counterscreens check selectivity or assay interference.

The test system of experiment [13] is Zika virus NS2B-NS3 protease (unlinked). As to the kind of experiment: Optimization of GU AMC qHTS for Zika virus inhibitors: Unlinked NS2B-NS3 protease assay (AID 1347151). Further: nearly all actives have a fitted effect of over 80% in size. Put shortly: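 In this qHTS, compounds acted on 25 nM unlinked Zika NS2B–NS3 in pH 8.0 Tris/Tween buffer. Cleavage of an AMC peptide ran 15 min at room temperature, to about 20% conversion.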

Experiment [14] can be described thus: qHTS of pediatric cancer cell lines to identify multiple opportunities for drug repurposing: Confirmatory screen for LAN-5 cells (AID 1347113). Further: nearly all actives have a fitted effect of over 65% in size. The gist of the method:
as §1

The nature of experiment [15]: qHTS of pediatric cancer cell lines to identify multiple opportunities for drug repurposing: Confirmatory screen for Saos-2 cells (AID 1347127). Further: nearly all actives have a fitted effect of over 60% in size. The gist of the method: as §1
Experiment [16] deals with Zika virus NS2B-NS3 protease (linked construct). As to the kind of experiment: Confirmatory screen NINDS AMC qHTS for Zika virus inhibitors (AID 1347152). Further: nearly all actives have a fitted effect of over 70% in size. Put shortly:
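Concentration-response confirmation used the NINDS linked protease (NS2B hydrophilic domain joined to NS3 protease domain), 1 nM, with a 15-min compound preincubation. Substrate, Nle-KRR-AMC at 10 microM, was read by UV fluorescence before and after 15 min.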

Experiment [17] in a line: qHTS of pediatric cancer cell lines to identify multiple opportunities for drug repurposing: Confirmatory screen for Rh41 cells (AID 1347123).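 Further: 48 h compound exposure; nearly all actives have a fitted effect of over 60% in size.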 Put shortly:
as §1

Experiment [18] has as its target N-terminal Xaa-Pro-Lys N-methyltransferase 1 (Homo sapiens) (UniProt Q9BV86). In words: qHTS Assay for Inhibitors of N-terminal methyltransferase 1 (NTMT1): LOPAC validation of the NTMT1 SAHH-coupled ThioGlo3 Assay (AID 1347143).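 Further: SAH from peptide methylation measured as thiol fluorescence via SAHH coupling and ThioGlo3; nearly all actives have a fitted effect of over 70% in size.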 Put shortly: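 Steps: dispense 125nM NTMT1; pin-transfer test compounds at several concentrations, with 1uM RCC1-6 peptide as control; incubate 1 min; start with reagent holding 100uM SAM, 10uM SAHH, 15uM ThioGlo3; read at 0 and 30 min.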

A short description of experiment [19]: qHTS of pediatric cancer cell lines to identify multiple opportunities for drug repurposing: Confirmatory screen for NB-EBc1 cells (AID 1347115).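 Further: cells exposed to compound for 48 h before the viability read; nearly all actives have a fitted effect of over 45% in size.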 The gist of the method:
as §1
Potency means the concentration at half of the fitted maximal effect.

N-terminal Xaa-Pro-Lys N-methyltransferase 1 (Homo sapiens), sequence (Q9BV86 whole entry, looked up): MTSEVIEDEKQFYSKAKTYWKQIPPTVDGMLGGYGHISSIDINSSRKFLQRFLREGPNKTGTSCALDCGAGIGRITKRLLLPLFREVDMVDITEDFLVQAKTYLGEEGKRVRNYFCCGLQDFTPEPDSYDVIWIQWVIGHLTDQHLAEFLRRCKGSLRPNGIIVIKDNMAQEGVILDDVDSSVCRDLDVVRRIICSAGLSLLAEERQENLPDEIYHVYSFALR
Furin (Homo sapiens), sequence (P09958 whole entry, looked up): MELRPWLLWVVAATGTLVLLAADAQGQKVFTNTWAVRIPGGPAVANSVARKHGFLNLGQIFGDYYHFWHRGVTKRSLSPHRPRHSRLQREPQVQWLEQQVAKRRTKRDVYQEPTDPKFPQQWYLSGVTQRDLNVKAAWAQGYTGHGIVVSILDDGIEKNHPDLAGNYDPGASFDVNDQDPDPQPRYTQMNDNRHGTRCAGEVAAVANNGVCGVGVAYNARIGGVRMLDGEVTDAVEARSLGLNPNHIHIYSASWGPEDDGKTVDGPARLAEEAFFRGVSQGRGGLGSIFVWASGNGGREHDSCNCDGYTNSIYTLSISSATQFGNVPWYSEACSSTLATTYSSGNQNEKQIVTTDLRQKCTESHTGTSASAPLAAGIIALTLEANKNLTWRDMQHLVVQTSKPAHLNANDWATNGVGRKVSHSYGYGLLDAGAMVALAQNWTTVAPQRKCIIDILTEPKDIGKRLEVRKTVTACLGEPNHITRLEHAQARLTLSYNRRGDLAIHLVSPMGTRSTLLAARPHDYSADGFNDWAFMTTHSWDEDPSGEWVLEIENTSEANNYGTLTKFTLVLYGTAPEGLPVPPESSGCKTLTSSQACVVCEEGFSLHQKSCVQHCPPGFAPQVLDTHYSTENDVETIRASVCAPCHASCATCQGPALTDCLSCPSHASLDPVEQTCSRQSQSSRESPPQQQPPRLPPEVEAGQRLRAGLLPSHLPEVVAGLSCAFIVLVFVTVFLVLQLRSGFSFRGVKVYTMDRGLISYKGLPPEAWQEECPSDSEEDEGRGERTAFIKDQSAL

`N=C(N)c1ccc(OCCCCCOc2ccc(C(=N)N)cc2)cc1`: the Potency in experiment [1] is 3.29 µM (active); in experiment [2], 14.7 µM (active); in experiment [4], 11.7 µM (active). Besides, the Potency result in experiment [3], in [5], in [6] and in [7] was “inactive” in each case.
Consider `COC(=O)Nc1nc2ccc(C(=O)c3ccccc3)cc2[nH]1`, for which the Potency in experiment [1] is 4.14 µM (active); in experiment [2], 0.928 µM (active); in experiment [8] it was 369 nM (active); in experiment [10] it was 1.85 µM (active); in experiment [6], 2930 nM (active). Also, the Potency result in [9], in [5], in [11], in experiment [7], in experiment [12] and in [13] was “inactive” throughout.
For the molecule `COc1cc(NCc2ccc3nc(N)nc(N)c3c2C)cc(OC)c1OC`, the Potency in [1] is 3.29 µM (active); in [14], 18.5 µM (active); in experiment [8] it was 585 nM (active); in experiment [4], 20.8 µM (active); in experiment [11], 4.65 µM (active); in experiment [15], 10.4 µM (active). Moreover, the Potency in [6] is 3690 nM (active); in experiment [7], 4.69 µM (active); in experiment [12], 17.1 µM (active); in experiment [16] it was 24.1 µM (active). The Potency result in experiment [2], in experiment [9] and in experiment [10] was “inactive” throughout.
Regarding `Nc1nc(N)c2nc(CNc3ccc(C(=O)NC(CCC(=O)O)C(=O)O)cc3)cnc2n1` (centres undefined), the Potency was 0.928 µM (active) in experiment [1]; 329 nM (active) in experiment [8]; 369 nM (active) in [6]; 56.2 µM (active) in experiment [18]; 19.1 µM (active) in experiment [12]; 26.7 µM (active) in [13]. For the same molecule, in experiment [16], the Potency was 27.1 µM (active). The Potency result in experiment [14], in [4], in experiment [9], in experiment [10], in [17] and in experiment [5] was “inactive” each time. Further, the Potency entry in experiment [11], in experiment [15] and in experiment [7] was “inactive” throughout.
Consider `CC(C)NCC(O)c1ccc(NS(C)(=O)=O)cc1` (centres undefined), for which the Potency result in experiment [1], in [14], in experiment [2], in [19], in [3] and in experiment [8] was “inactive” each time. The Potency result in experiment [4], in experiment [9], in experiment [10], in [17], in [5] and in experiment [15] was “inactive” in each case. For the same molecule, the Potency entry in [6], in experiment [7], in experiment [18] and in experiment [13] was “inactive” throughout.
As to `CC1CC2C3CCC4=CC(=O)C=C[C@]4(C)[C@@]3(F)[C@@H](O)C[C@]2(C)[C@@]1(O)C(=O)CO` (some centres undefined), the Potency result in experiment [1], in experiment [14], in experiment [2], in experiment [19], in experiment [3] and in [8] was “inactive” each time. The Potency result in experiment [4], in experiment [9], in [10], in [17], in experiment [5] and in experiment [15] was “inactive” in each case. Besides, the Potency entry in experiment [6], in experiment [7], in experiment [18] and in experiment [13] was “inactive” each time.
`CC(C)C[C@H](NC(=O)[C@H](CCc1ccccc1)NC(=O)CN1CCOCC1)C(=O)N[C@@H](Cc1ccccc1)C(=O)N[C@@H](CC(C)C)C(=O)[C@@]1(C)CO1`: the Potency in experiment [1] was 0.165 µM (active); in experiment [14], 0.0329 µM (active); in experiment [19], 0.329 µM (active); in [3] it was 0.0737 µM (active); in [8], 23.3 nM (active); in experiment [4] it was 0.0657 µM (active). In addition, the Potency in experiment [9] is 0.737 µM (active); in experiment [5], 0.0465 µM (active); in [11] it was 0.117 µM (active); in experiment [15], 0.117 µM (active); in experiment [6], 208 nM (active); in experiment [7], 0.209 µM (active).
With `Nc1nc(=S)c2[nH]cnc2[nH]1`, the Potency in experiment [14] is 2.93 µM (active) and 2.33 µM (active); in experiment [2] it was 2.61 µM (active) and 1.47 µM (active); in [19], 2.61 µM (active); in [3], 5.22 µM (active); in experiment [8], 1.17 µM (active) and 737 nM (active); in experiment [10], 1.04 µM (active) and 928 nM (active). Also, the Potency in experiment [17] is 14.7 µM (active) and 13.1 µM (active); in experiment [5], 13.1 µM (active); in [15] it was 7.37 µM (active) and 2.93 µM (active); in experiment [6] it was 928 nM (active) and 414 nM (active); in experiment [7], 4.18 µM (active) and 3.72 µM (active). For the same molecule, the Potency entry in experiment [4], in [9], in experiment [12] and in experiment [13] was “inactive” each time.
On to `CCN(CC)CCn1c(=O)c(Cc2ccc(OC)cc2)nc2ccccc21`, for which the Potency result in experiment [13] was “inactive”.
With `NC(=O)c1cccc(N)c1`, the Potency entry in experiment [18] is “inactive”.
In the case of `Nc1nc(F)nc2c1ncn2[C@@H]1O[C@H](CO)[C@@H](O)[C@@H]1O`, the Potency entry in experiment [2] and in experiment [9] was “inactive” each time. Besides, the Potency was 1.65 µM (active) in experiment [3]; 18.5 µM (active) and 737 nM (active) in [8]; 737 nM (active) and 827 nM (active) in experiment [4]; 1.47 µM (active) in experiment [10]; 928 nM (active) and 1.17 µM (active) in [15]; 414 nM (active) in experiment [6].
As for `COc1nc(N)nc2c1ncn2[C@@H]1O[C@H](CO)[C@@H](O)[C@@H]1O`, the Potency entry in experiment [14], in experiment [2], in [19], in experiment [3], in experiment [9] and in experiment [10] was “inactive” each time. For the same molecule, the Potency entry in [15], in experiment [6] and in experiment [7] was “inactive” throughout. Also, the Potency was 3690 nM (active) in experiment [8] and 16.5 µM (active) in experiment [17].
Consider `N[C@@H](Cc1ccc(O)c(O)c1)C(=O)O`, for which, in experiment [18], the Potency is 50.1 µM (active).
Consider `CCN1CCCC1CNC(=O)c1cc(S(N)(=O)=O)ccc1OC` (centres undefined), for which, in experiment [18], the Potency is 56.2 µM (active). Also, the Potency result in experiment [13] was “inactive”.
Consider `O=S(=O)(O)CCS`, for which the Potency result in experiment [2], in experiment [8], in experiment [10], in experiment [17], in [5] and in experiment [11] was “inactive” throughout. For the same molecule, the Potency result in [7] is “inactive”. Further, the Potency in experiment [4] was 5.22 µM (active).
For `CCN(CC)CC#CCOC(=O)C(O)(c1ccccc1)C1CCCCC1` (centres undefined), the Potency entry in experiment [13] was “inactive”.
